This is an account of results in PubChem BioAssay AID624330 (Southern Research Specialized Biocontainment Screening …, 2012).

As usually defined, the inhibition is the change of the read-out against control, counted positive when it falls.

SMILES strings stand for the structures. Among all 340,000 compounds or so, about 2,100 (0.62%) were called active. Not all results are given here. Measured potencies and affinities stand elsewhere. A number with no mark means an inactive call.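 How the source made its calls: active means first-screen hits whose inhibition reached a set limit at any dose in the follow-up dose series; inconclusive means inhibition above the set first-screen limit but never retested; inactive means the rest.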

For this experiment, the target named is Rac GTPase-activating protein 1 (Homo sapiens) (UniProt Q9H0H5). Nature of the experiment: MgcRacGAP GTPase-activating activity inhibitors, confirmation, biochemical, ADP Hunter fluorescence, primary and confirmatory (AID 624330).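 Further: fluorescence reports GDP produced by GAP-driven GTP hydrolysis.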 The conditions noted are these: MgcRacGAP-stimulated Rac1 GTP hydrolysis, at 30 µM, hits give high values, GST-tagged Rac1 F28L mutant substrate.
Rac GTPase-activating protein 1 (Homo sapiens), sequence (Q9H0H5 whole entry, looked up): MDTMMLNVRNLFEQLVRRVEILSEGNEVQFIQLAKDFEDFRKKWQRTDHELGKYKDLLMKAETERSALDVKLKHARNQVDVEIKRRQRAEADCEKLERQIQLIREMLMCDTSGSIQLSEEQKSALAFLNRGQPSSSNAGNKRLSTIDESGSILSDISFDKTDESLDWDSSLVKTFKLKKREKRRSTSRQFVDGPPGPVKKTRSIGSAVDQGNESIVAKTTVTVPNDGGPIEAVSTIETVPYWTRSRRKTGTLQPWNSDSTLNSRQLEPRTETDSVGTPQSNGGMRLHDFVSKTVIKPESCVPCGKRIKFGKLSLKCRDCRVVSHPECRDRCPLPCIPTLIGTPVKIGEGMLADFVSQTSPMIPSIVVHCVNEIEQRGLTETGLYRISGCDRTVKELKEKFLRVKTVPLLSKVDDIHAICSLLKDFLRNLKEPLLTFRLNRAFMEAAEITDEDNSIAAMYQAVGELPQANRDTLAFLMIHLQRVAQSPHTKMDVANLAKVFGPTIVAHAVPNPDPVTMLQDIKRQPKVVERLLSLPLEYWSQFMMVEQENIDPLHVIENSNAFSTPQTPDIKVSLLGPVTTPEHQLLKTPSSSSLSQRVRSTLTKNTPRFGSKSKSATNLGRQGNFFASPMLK
In the case of `COc1ccc(C)cc1NC(=O)NC1CC(=O)N(c2ccc3c(c2)OCCO3)C1` (stereo unspecified), the inhibition was 10.3%.

As for `CC(/C=C/c1ccccc1)=N/O`, the inhibition is 4.32%.

Take `CCOc1ccc(/C=C\C(C)=N\O)cc1`: the inhibition is 8.33%.

For `COc1ccc(Cl)cc1C(=O)NCCN1CCOCC1`, the inhibition was 3.67%.

For `Cc1cccc(NS(=O)(=O)c2ccc(C)c(C(=O)NCC(c3ccco3)N3CCCCC3)c2)c1` (stereo unspecified), the inhibition is 4.69%.

Regarding `COC(=O)c1ccc2c(c1)NC(=O)c1ccccc1S2`, the inhibition was 8.59%.

In the case of `C=CC(=O)N1c2ccccc2Sc2ccc(NC(=O)OCC)cc21`, the inhibition was 6.2%.

For `CC(=O)c1ccc2c(c1)N(C)c1ccccc1S2`, the inhibition is 18.2%.

`C/C(=N\NC(=O)c1ccccc1F)c1cccc(NC(=O)c2ccccc2)c1`: the inhibition was 4.16%.

Regarding `C/C(=N\Nc1ccc(C(=O)O)cc1)c1ccc(Br)cc1`, the inhibition was 14%.

For `CCOC(=O)Nc1ccc2c(c1)N(C(=O)CN(C)C)c1ccccc1S2`, the inhibition was -22.2%.

As for `COc1ccc(/C(C)=N/Nc2ccc(C(=O)O)cc2)cc1OC`, the inhibition was -0.19%.

In the case of `C/C(=N\NC(=O)c1ccccc1F)c1cccc(NC(=O)c2ccc(C)cc2)c1`, the inhibition is 5.2%.

On to `Cc1ccc(CN2[C@@H](Cc3ccccc3)C(=O)CS2(=O)=O)cc1`, for which the inhibition was 3.43%.

For `O=C(NNC(=O)c1n[nH]c2ccccc12)c1ccccc1`, the inhibition was 4.79%.

On to `CN1CCN(c2cc(C(F)(F)F)nc(-c3ccccn3)n2)CC1`, for which the inhibition was 1.81%.

For `C=CCn1c(SCc2ccc(C(=O)OC)cc2)nnc1-c1sc(N)nc1C`, the inhibition is 3.61%.

In the case of `COc1ccccc1CCNC(=O)NC1CCCCC1`, the inhibition is 3.38%.

As to `Cc1ccccc1N(CC(=O)NCCc1ccccc1)C(=O)c1ccc(N2CCCC2)nc1`, the inhibition was -2.74%.

With `COc1cccc(OC)c1C(=O)NC(=S)NCc1cccnc1`, the inhibition is 6.24%.

Consider `CCC1CCCCN1C(=O)COc1ccc2c(c1)OCO2` (stereo unspecified), for which the inhibition was 2.24%.

Take `Cc1ccc(C(=O)c2c3ccc([N+](=O)[O-])cc3[n+]([O-])n2CCCN)cc1`: the inhibition is 8.83%.

Turning to `C/C(=N\NC(=O)c1ccc(O)cc1)c1cccc(NC(=O)c2ccc(Cl)cc2)c1`, the inhibition is 8.52%.

In the case of `CC(=O)Nc1cccc(/C(C)=N/NC(=O)c2ccc(O)cc2)c1`, the inhibition is 0.87%.

Consider `Cc1cccc(C(=O)Nc2cccc(C(=O)N3CCOCC3)c2)c1`, for which the inhibition was -5.11%.

Regarding `COCCNC(=S)Nc1cc2oc3ccccc3c2cc1OC`, the inhibition is 17.8%.

For `COCCNC(=S)Nc1cc(OC)c(NC(=O)c2ccco2)cc1OC`, the inhibition was 3.43%.

Turning to `CC(=O)N1CCc2c(sc(NC(=O)Cc3ccc(C)cc3C)c2C#N)C1`, the inhibition is -2.35%.

Take `Cc1cccc(-n2cnc(C(=O)N/N=C/c3ccccc3)c2)n1`: the inhibition is 6.69%.

Turning to `COc1ccc(/C=N/NC(=O)c2nc(-c3ccccc3)n(-c3ccccc3)n2)cc1`, the inhibition is -5.29%.

As for `COc1ccc(/C=N/NC(=O)c2nc(-c3ccccc3)cc(-c3ccccc3)n2)cc1OC`, the inhibition was 11.2%.

Regarding `COc1ccc(/C=N/NC(=O)c2nc(-c3ccccc3)cc(-c3ccccc3)n2)cc1O`, the inhibition was 24.5%.

With `Cc1cc(C(=O)N/N=C/c2c(C)nn(-c3ccccc3)c2C)n[nH]1`, the inhibition is -3.78%.

Turning to `COc1ccc(/C=N/NC(=O)c2nc(-c3ccccc3)n(-c3ccccc3)n2)cc1OC`, the inhibition is 6.46%.

With `Cc1nn(-c2ccccc2)c(C)c1-c1cc(C(=O)N/N=C/c2ccc(O)cc2)[nH]n1`, the inhibition was 19.3%.

In the case of `Cc1cccc(-n2cnc(C(=O)N/N=C\c3ccc(Br)cc3)c2)n1`, the inhibition is 12.1%.

On to `O=C1CCC2(CC1)NC(=O)N(c1ccccc1)N2`, for which the inhibition is -10.2%.

Take `O=C1CNC(=S)N1CCOc1ccccc1`: the inhibition was -1.2%.

Consider `COc1ccc(S(=O)(=O)Nc2cc(C(=O)NCCC(C)C)ccc2N2CCOCC2)cc1`, for which the inhibition was -3.38%.

In the case of `CCOc1ccc(-c2cc(C(=O)N3CCCC3)c3ccccc3n2)cc1`, the inhibition is 1.87%.

`CCOC(=O)COc1ccccc1-c1ccno1`: the inhibition is 5.09%.

`COc1ccc(S(=O)(=O)Cc2ccc(C(=O)NCC(OC)OC)o2)cc1`: the inhibition was 5.28%.

In the case of `CCC1C(=O)NCCN1C(=O)c1cc(COc2cc(C)ccc2C)on1` (stereo unspecified), the inhibition was 13.8%.

As for `O=C(NCc1cccnc1)c1ccccn1`, the inhibition was 3.14%.

`O=C(Nc1cnccn1)Nc1ccc(Cl)cc1Cl`: the inhibition was -2.37%.

`O=C(CCc1c[nH]c2ccccc12)NCCc1ccccc1`: the inhibition was 7.24%.

In the case of `O=C(CCc1c[nH]c2ccccc12)NCCc1ccc(Cl)cc1`, the inhibition is 6.06%.

Regarding `Cc1ccc(NC(=O)C(OC(=O)c2cnc(C)cn2)c2ccccc2)c([N+](=O)[O-])c1` (stereo unspecified), the inhibition is 4.33%.

Turning to `O=C(COc1ccc2cc(Br)ccc2c1)N1CCCC1`, the inhibition was 8.08%.

Regarding `Cc1[nH]nc(-c2ccc(O)c(C)c2O)c1Oc1ccccc1`, the inhibition was 18.4%.

Regarding `CCCOC(=O)c1ccc(Oc2c(-c3ccc(O)cc3O)n[nH]c2C)cc1`, the inhibition is 19.3%.

As for `CCOc1ccc(-c2n[nH]c(C)c2Oc2ccc(OC)cc2)c(O)c1`, the inhibition is 11%.

On to `COc1ccc(-c2[nH]ncc2-c2csc(C)n2)c(O)c1`, for which the inhibition is 13.3%.

For the compound `O=S(=O)(N/N=C\c1ccccc1O)c1ccc(Cl)cc1`, the inhibition is 6.73%.

Regarding `O=C1CC(C(=O)Nc2ccc(Cl)cc2)S/C(=N\N=C\c2ccco2)N1` (stereo unspecified), the inhibition was 10.6%.

For the compound `c1ccc(CCNc2ccnc3cc4ccccc4cc23)cc1`, the inhibition is 13.8%.

Consider `COc1ccc(Nc2ccnc3ccccc23)cc1`, for which the inhibition was 3.59%.

`COCCN1C(=O)N(c2ccccc2)C(=O)C1CC(=O)Nc1cc(OC)cc(OC)c1` (stereo unspecified): the inhibition was -13.2%.

As to `COC(=O)C(Cc1cncn1COCc1ccccc1)NC(=O)OC(C)(C)C` (stereo unspecified), the inhibition is 4.31%.

Take `c1ccc(CN2CCN(c3ncnc4c3[nH]c3ccccc34)CC2)cc1`: the inhibition was 20.2%.

In the case of `Cc1ccc2[nH]c3c(N4CCN(Cc5ccccc5)CC4)ncnc3c2c1`, the inhibition is 22.2%.

In the case of `O=C(CCCc1ccccc1)Nc1ccnn1C1CCN(Cc2ccccc2F)CC1`, the inhibition was 7.8%.

`Cc1occc1C(=O)NNC(=O)C1CCCC1`: the inhibition was 0.63%.

Consider `COc1cccc(CN2CCSCC2)c1`, for which the inhibition was 16.8%.

As to `COc1cc(OC)cc(C(=O)N2CCN(Cc3cccc(F)c3)CC2)c1`, the inhibition was 27.4%.

As for `COc1ccc(N2CCN(C(C)C(=O)N(C)Cc3ccccc3)CC2)cc1` (stereo unspecified), the inhibition is 11%.

On to `COc1ccc(CN2CCC(Cc3ccccc3)CC2)cc1OC`, for which the inhibition was 29.4%.

On to `COc1ccc(CN2CCN(C)CC2)cc1OCc1ccccc1`, for which the inhibition is 8.63%.

Regarding `CNC(=O)NC(=O)C(C)N1CCN(C/C=C/c2ccccc2)CC1` (stereo unspecified), the inhibition is -5.37%.

As to `COc1ccc(CN2CCN(C(=O)c3cccc4ccccc34)CC2)cc1OC`, the inhibition was 30.3%.

`COc1ccc(CN2CCOCC2)cc1OC`: the inhibition is 11.6%.

`O=C(CN(c1ccccn1)S(=O)(=O)c1ccccc1)N/N=C/c1cccc([N+](=O)[O-])c1`: the inhibition was 6.03%.

Regarding `CC(NC(=O)C1CCN(c2nnc(N3CCCC3=O)s2)CC1)c1ccccc1` (stereo unspecified), the inhibition was 1.18%.

Take `Cc1nn(-c2cc(C(F)(F)F)ccc2Cl)c2nc(C(F)(F)F)[nH]c(=O)c12`: the inhibition was 6.22%.

As for `CCN1C(=O)CC(N2CCN(c3cccc(OC)c3)CC2)C1=O` (stereo unspecified), the inhibition was 7.87%.

With `COc1ccc(CN2CCN(c3ncccn3)CC2)c(OC)c1`, the inhibition is 9.88%.

For `COc1cc(OC)c(OC)cc1CN1CCN(Cc2cccc(F)c2)CC1`, the inhibition is 9.82%.

For `COc1ccc(CN2CCN(S(=O)(=O)c3ccc(F)cc3)CC2)cc1OC`, the inhibition was 19.8%.

Turning to `COc1ccc(CN2CCN(c3ccccc3OC)CC2)c(OC)c1`, the inhibition is 25.9%.

For the compound `COc1cc(CN2CCN(Cc3ccc(C)cc3)CC2)c([N+](=O)[O-])cc1OC`, the inhibition was 31.1%.

`CC(C(=O)N(C)Cc1cccc(F)c1)N1CCN(S(=O)(=O)c2ccc3c(c2)OCCCO3)CC1` (stereo unspecified): the inhibition is 4.74%.

As to `COc1ccc(CN2CCN(C(C)C(=O)N3CCc4ccccc43)CC2)cc1OC` (stereo unspecified), the inhibition is 7.8%.

Regarding `COc1cc(CN2CCN(Cc3ccc([N+](=O)[O-])cc3)CC2)c([N+](=O)[O-])cc1OC`, the inhibition is 28.4%.

For the compound `CC(NCC(c1ccco1)N1CCCCC1)C(=O)NC1CCCC1` (stereo unspecified), the inhibition was 6.01%.

Regarding `Cc1[nH]ccc(=O)c1OCc1ccc(Cl)cc1`, the inhibition was 8.17%.

For `CCCSc1nnc2c(n1)OC(c1cccn1C)N(C(C)=O)c1ccccc1-2` (stereo unspecified), the inhibition was 7.61%.

With `Cc1cccc(NC(=O)Nc2cnccn2)c1C`, the inhibition was 7.34%.

Turning to `COc1cc(C(=O)NC2CCCC2)c(Br)c(OC)c1OC`, the inhibition is 11.2%.

Regarding `Cc1ccc(C(CNS(=O)(=O)c2ccc(F)cc2)N2CCN(C)CC2)cc1` (stereo unspecified), the inhibition is 3.73%.

Regarding `C#CCOCCOCCOCCNc1nc(N2CCN(C(=O)[C@H]([C@@H](C)O)n3cc(CCCCN)nn3)CC2)nc(N2CCN(C(=O)[C@H](C)n3cc(CCCN=C(N)N)nn3)CC2)n1`, the inhibition is 6.19%.

Regarding `CCOc1ncccc1C(=O)OCC(=O)c1ccc(OC)c(OC)c1`, the inhibition was 2%.

As for `CCCN1CCC(N(CCc2ccccc2)Cc2ccccc2)CC1`, the inhibition was -10%.

Turning to `COc1cccc(CN2CCC(N(CCc3ccccc3)Cc3ccccc3)CC2)c1OC`, the inhibition was 22.3%.

For the compound `CSc1nnc(-c2ccc(S(=O)(=O)N3CCCCC3)cc2)o1`, the inhibition was 1%.

As to `CCC(C)c1ccccc1NC(=O)C(C)OC(=O)c1ccco1` (stereo unspecified), the inhibition is 1.05%.

With `O=c1c(Cc2c(F)cccc2Cl)c(O)ccn1CC1CCCO1` (stereo unspecified), the inhibition is -2.7%.
